Experimental data taken from PubChem BioAssay AID485358 (National Center for Advancing Translational Sciences (NCATS), 2010).
Among all 340,000 compounds or so, about 1,800 (0.53%) were called active.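 How the source made its calls: active means activation over 3 SD above normal in the single-dose calcium agonist read (cut at about 30% in these data); inactive means the rest.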 What follows is part of a selection rich in actives, with near analogues and random picks from the rest.

target: D(2) dopamine receptor (Homo sapiens) (UniProt P14416); assay: HTS Assay for Allosteric Agonists of the Human D2 Dopamine Receptor: Primary Screen for Agonists; details: HEK293 T-REx D2 cells, calcium flux agonist mode; at 2 µM; hits give high values; further: 0% is about no effect
Description: NIH Chemical Genomics Center [NCGC] NIH Molecular Libraries Probe Centers Network [MLPCN] MLPCN Grant: NS064831-01 Assay Submitter (PI): David Sibley Dopamine receptors (DARs) are involved in the etiology and/or therapy of a number of neuropsychiatric and endocrine disorders. For instance, all receptor-based antiparkinsonian drugs work via stimulating the D2 DAR subtype whereas all FDA-approved antipsychotic agents are antagonists of this receptor. […] There are three different types of allosteric modulators that we are seeking, two of which will stimulate or augment receptor signaling, allosteric agonists and potentiators, while the third, allosteric antagonists, will attenuate receptor signaling. The present primary screening assay measures compound agonism by tracking calcium flux in a […], inducible Hek293 Trex D2 cell line.
Freshly passaged cells are plated in 1536 well black, clear bottom plates at a density of 4000 cells/well in 3 ul of complete media containing 1x tetracycline inducer. After an overnight incubation at […] in 5% CO2, cells are loaded with 2 ul of the no wash Calcium Assay Kit (ABD Bioquest) and incubated at room temperature for 30 to 90 minutes. Agonist read: A 10 cycle (1 second/cycle) baseline measurement is taken and then the FDSS online 1536 pintool delivers 23 nl of compound library (as well as dopamine controls) to the plate. The plate is measured for kinetically at 1 cycle/sec for 180 seconds and is considered to be the agonist portion of the assay (eg, compounds which activate a positive calcium response during this portion are flagged as potential agonists). Following the 180 second read, 1 ul of either an EC20 (positive modulation assay) or EC80 (negative modulation assay) is delivered by an onboard pipette head. Measurements are taken kinetically for an additional 180 seconds.

Chain of D(2) dopamine receptor (Homo sapiens) (P14416 whole entry, looked up): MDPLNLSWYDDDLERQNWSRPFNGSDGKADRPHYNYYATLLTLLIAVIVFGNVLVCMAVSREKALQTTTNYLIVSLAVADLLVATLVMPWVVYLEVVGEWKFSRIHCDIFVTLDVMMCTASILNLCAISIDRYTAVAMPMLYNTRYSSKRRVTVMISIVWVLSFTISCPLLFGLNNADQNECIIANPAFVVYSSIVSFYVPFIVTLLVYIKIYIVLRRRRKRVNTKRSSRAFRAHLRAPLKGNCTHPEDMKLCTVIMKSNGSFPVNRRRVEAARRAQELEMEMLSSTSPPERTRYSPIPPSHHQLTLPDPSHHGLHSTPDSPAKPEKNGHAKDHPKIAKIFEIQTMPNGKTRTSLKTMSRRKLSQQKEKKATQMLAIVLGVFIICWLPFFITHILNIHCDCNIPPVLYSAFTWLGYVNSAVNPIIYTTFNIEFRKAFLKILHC

Row | Structure (SMILES) | activation
1 | CCC(=O)Nc1cccc(C(=O)OCc2cc(=O)n3nc(CC)sc3n2)c1 | 3.26% (inactive)
2 | O=C(NCc1ccccc1)C1CCN(S(=O)(=O)c2ccc3[nH]c(=O)ccc3c2)CC1 | -1.06% (inactive)
3 | Cc1ccc(Cl)cc1NC(=O)CSc1nccn1C | -0.262% (inactive)
4 | COc1ccccc1NC(=O)C(=O)c1cc(C)n(-c2ccccc2F)c1C | -1.58% (inactive)
5 | CNCC(O)CN1CCN(c2ccccc2OC)CC1 (stereo not drawn) | 0.328% (inactive)
6 | COc1ccc(C2=NC(c3ccncc3)=Nc3ccc(Br)cc3N2)cc1 | 2.06% (inactive)
7 | O=C(CC1NCCNC1=O)Nc1cc(Cl)cc(Cl)c1 (stereo not drawn) | -0.701% (inactive)
8 | O=C(NCc1ccc(F)cc1)c1ccc(Cn2c(SCc3ccc(F)cc3)nc3cccnc32)cc1 | 1.06% (inactive)
9 | O=S(=O)(c1cc(Cl)ccc1Cl)N1CCN(Cc2ccco2)CC1 | -1.47% (inactive)
10 | CN(C)c1ccc(C=C2C(=O)OC3(CCCC3)OC2=O)cc1 | -0.32% (inactive)
11 | CCCN(CCC)CCNC(=O)Cn1cnc2sc(C)c(S(=O)(=O)N3CCC(C)CC3)c2c1=O | 0.0784% (inactive)
12 | O=C(CN1CCN(c2ccccn2)CC1)NCc1cccs1 | 18.2% (inactive)
13 | Cc1ccccc1Nc1nc(N)nc(CSc2nnc3ccccn23)n1 | 0.185% (inactive)
14 | COc1cc(C(=O)NCC(c2ccc(Cl)cc2)N2CCOCC2)cc(OC)c1OC (stereo not drawn) | -0.027% (inactive)
15 | O=C(NCCc1ccc(Cl)cc1)c1ccc2c(c1)N(Cc1ccc(F)cc1)C(=O)CS2 | -0.585% (inactive)
16 | CC(C(=O)N(C)CC(=O)Nc1ccccc1C(F)(F)F)N1C(=O)c2ccccc2C1=O (stereo not drawn) | -0.167% (inactive)
17 | O=C(CN1CCN(c2ccccn2)CC1)NC1CCCCC1 | 67.6% (active)
18 | COc1cc(C(=O)N2CCN(c3ccc(Nc4ccc(C)cc4)nn3)CC2)cc(OC)c1OC | -0.205% (inactive)
19 | CCC(CC)NC(=O)/C=C/c1cccc([N+](=O)[O-])c1 | 55.2% (active)
20 | O=C(c1ccco1)N1CCN(C(=S)Nc2cc(F)cc(F)c2)CC1 | 0.216% (inactive)
21 | Cc1ccccc1CNC(=O)C(=O)NCC(c1cccs1)S(=O)(=O)c1cccs1 (stereo not drawn) | 0.367% (inactive)
22 | COc1cccc(OCc2cc(C(=O)N3CCN(C(=O)c4ccco4)CC3)no2)c1 | -0.444% (inactive)

Row | Structure (SMILES) | activation
23 | CCCCOc1ccc(CN2C(=O)C(=O)c3cc(Br)cc(C)c32)cc1OC | -0.896% (inactive)
24 | CC(CCc1ccccc1)NC(=O)c1cnc(Cl)c(Cl)c1 (stereo not drawn) | -0.256% (inactive)
25 | Cc1ccc(CSc2nc3ccsc3c(=O)n2CCC(C)C)cc1 | 0.237% (inactive)
26 | CCOC(=O)N1CCN(Cc2nc3cc(NC(C)=O)ccc3n2C)CC1 | 0.585% (inactive)
27 | COc1ccc(-c2nn(CC(=O)Nc3ccccc3F)c3c2cnc2ccc(F)cc23)cc1 | 0.341% (inactive)
28 | Cc1ccccc1-n1c(C)cc(/C=C2\NC(=O)NC2=O)c1C | -0.336% (inactive)
29 | O=[N+]([O-])c1ccc(C=Nc2ccc(Cl)cc2Cl)s1 | 33.6% (active)
30 | Cc1ccc(O)c(-c2cc(C(=O)Nc3c(C)n(C)n(-c4ccccc4)c3=O)[nH]n2)c1 | 34.8% (active)
31 | Cc1c(CC(=O)N2CCN(C(=O)C3COc4ccccc4O3)CC2)c(=O)oc2c(O)c(O)ccc12 (stereo not drawn) | 86.6% (active)
32 | CCOc1ccccc1N(CC)C(=O)c1cc2ccc3cccnc3c2[nH]1 | 0.0244% (inactive)
33 | COc1ccc(-c2nc3nc(C)cc(C)n3c2Nc2c(C)cccc2C)cc1 | 2.98% (inactive)
34 | Cc1ccccc1OCC(=O)Nc1c(C(=O)Nc2ccccc2F)oc2ccccc12 | -0.888% (inactive)
35 | CCOC(=O)C(Cc1ccccc1)NC(=O)CCc1c(C)nc2c(c(C)nn2-c2ccc(C)c(C)c2)c1C (stereo not drawn) | 3.29% (inactive)
36 | O=C(NCC(c1ccco1)S(=O)(=O)c1cccs1)c1ccc(F)cc1 (stereo not drawn) | 0.728% (inactive)
37 | COc1ccc(N2CCN(Cc3cc(=O)oc4ccc5ccccc5c34)CC2)cc1 | 48.7% (active)
38 | CCc1ccc(NC(=O)C(C)OC(=O)/C=C/c2cccc([N+](=O)[O-])c2)cc1 (stereo not drawn) | -0.67% (inactive)
39 | CCOc1ccccc1C(=O)NC1(C(F)(F)F)NC(=O)N(CCc2ccc(OC)c(OC)c2)C1=O (stereo not drawn) | -1.49% (inactive)
40 | Cc1ccc(NC(=O)Cn2nnc3sc4c(c3c2=O)CCC(C)C4)cc1 (stereo not drawn) | 0.94% (inactive)
41 | COc1ccc(S(=O)(=O)NCC(c2ccc(N(C)C)cc2)N2CCCC2)cc1 (stereo not drawn) | -2.12% (inactive)
42 | CCC(C)NC(=O)CCCc1ccccc1 (stereo not drawn) | 1.02% (inactive)
43 | CS(=O)(=O)c1ccc(Cl)c(NC(=O)COC(=O)c2cccc(S(=O)(=O)N3CCCC3)c2)c1 | -0.318% (inactive)
44 | O=C(Nc1cc(-c2nc3ccccc3o2)ccc1Cl)c1cc([N+](=O)[O-])ccc1N1CCOCC1 | -0.175% (inactive)

Row | Structure (SMILES) | activation
45 | CC(NC(=O)c1cc2c(=O)n3ccccc3nc2n(C(C)C)c1=N)c1ccccc1 (stereo not drawn) | 0.527% (inactive)
46 | CCCC(=O)N1c2ccc(-c3csc(N)n3)cc2CC1C (stereo not drawn) | 0.868% (inactive)
47 | CN1C(=O)c2[nH]nc(-c3ccc(F)cc3)c2C1c1ccccn1 (stereo not drawn) | 1.23% (inactive)
48 | CCOCCCn1c(SCC(=O)Nc2ccc(CC)cc2)nc2ccccc2c1=O | 0.545% (inactive)
49 | CCOC(=O)C1CCCN(C(=O)c2ccc3c(c2)sc2nc(-c4ccc(CC)cc4)cn23)C1 (stereo not drawn) | 4.91% (inactive)
50 | COc1cc(OC)c2ccc(=O)oc2c1C(CCN1CCN(c2ccccc2)CC1)c1ccc2c(c1)OCO2 (stereo not drawn) | 78.4% (active)
51 | COc1cccc(C(=O)NCc2ccc3c(c2)CCN3C(=O)c2ccncc2)c1 | -0.0874% (inactive)
52 | COc1ccc(CCC(=O)NCc2ccc3c(c2)CCN3C(=O)c2ccc(F)cc2)cc1 | 1.61% (inactive)
53 | Cc1ccc(C(=O)Nc2c(C(=O)NC(C)(C)C)oc3ccccc23)cc1 | 0.0939% (inactive)
54 | COc1ccc2c(CN3CCN(S(=O)(=O)c4cccs4)CC3)cc(=O)oc2c1 | 1.59% (inactive)
55 | O=C(CNCc1cccs1)Nc1cc(S(=O)(=O)N2CCCC2)ccc1Cl | 57.6% (active)
56 | Cc1cc(C)cc(NC(=O)CSc2oc(-c3ccccc3)nc2S(=O)(=O)c2ccc(Cl)cc2)c1 | -0.364% (inactive)
57 | O=C(NCCCN1CCCCCC1)C1CC(=O)N(C2CCCC2)C1 (stereo not drawn) | 0.131% (inactive)
58 | CCOC(=O)CC1C(=O)NCCN1c1nc2c(C)cccn2c(=O)c1/C=C1\SC(=S)N(C(C)CC)C1=O (stereo not drawn) | 61.9% (active)
59 | O=C(C(c1ccccc1)c1ccccc1)N1CCN(CC(O)COc2ccccc2)CC1 (stereo not drawn) | -0.117% (inactive)
60 | CC(C)CCN1CCN(C/C=C/c2ccco2)CC1CCO (stereo not drawn) | -3.43% (inactive)
61 | C=CCc1ccccc1OCC(O)CN1CCN(CCO)CC1 (stereo not drawn) | -1.83% (inactive)
62 | O=C(Nc1ccc(F)cc1F)N1CCCN(CCOc2ccccc2)CC1 | 41.8% (active)
63 | CCCCN1C(=O)c2[nH]nc(-c3ccccc3O)c2C1c1cccc(OCc2ccccc2)c1 (stereo not drawn) | -0.42% (inactive)
64 | CCCc1nc2c(c(=O)c3ccccc3n2C)c(=O)n1C1CCCCCC1 | 38.8% (active)
65 | CCOc1ccc(N(Cc2ccccc2)C(=O)c2nc(S(C)(=O)=O)ncc2Cl)cc1 | 10% (inactive)
66 | N#C/C(=C/c1ccc(N2CCOCC2)o1)C(=O)N1CCOCC1 | 7.75% (inactive)

Row | Structure (SMILES) | activation
67 | COc1ccc(CNC(=O)C(C)NCc2ccccc2Cl)cc1 (stereo not drawn) | -0.182% (inactive)
68 | CC(=O)N1CCCc2cc(S(=O)(=O)Nc3ccc(Cl)cc3F)ccc21 | 0.983% (inactive)
69 | COc1ccc(OC)c(-c2noc(N3CCN(c4cc(Cl)ccc4C)CC3)n2)c1 | 0.838% (inactive)
70 | CCN(CCCNC(=O)CSc1cc(=O)n(C)c2cc(Cl)ccc12)c1cccc(C)c1 | 0.221% (inactive)
71 | Cc1cc(F)ccc1NC1(c2ccccc2)C(=O)c2ccccc2C1=O | -1.91% (inactive)
72 | O=C(CN1CCN(c2cccc(Cl)c2)CC1)Nc1ccc(S(=O)(=O)N2CCOCC2)cc1 | 56.5% (active)
73 | O=C(c1ccco1)N1CCN(C(=O)c2ccc(COc3ccc(F)cc3)o2)CC1 | -1.15% (inactive)
74 | O=C(CN1CCN(S(=O)(=O)c2cc(Cl)ccc2Cl)CC1)c1ccc(O)c(O)c1 | 57.8% (active)
75 | COc1ccc(C2=NC3(CCCCC3)N(CC(=O)Nc3ccc(C(C)C)cc3)C2=O)cc1 | -0.0796% (inactive)
76 | Fc1ccc(-c2nc(Nc3cccc(Cl)c3)nc3c2COc2ccccc2-3)cc1 | -1.77% (inactive)
77 | Cc1nc2ccc(S(=O)(=O)NC(C(=O)NCc3ccccc3Cl)C(C)C)cc2s1 (stereo not drawn) | -0.364% (inactive)
78 | O=C(CCN1CCN(c2ccccc2)CC1)NNC(=S)Nc1ccccc1 | 56.1% (active)
79 | O=C(CN1CCN(c2ccccn2)CC1)Nc1ccc(Br)cc1 | 43.9% (active)
80 | COc1cccc(OC)c1C(=O)N1CCN(Cc2cccnc2)CC1 | 1.08% (inactive)
81 | COC(=O)c1ccc(-c2nc3cc(NC(C)=O)ccc3o2)cc1 | -2.97% (inactive)
82 | CCN1CCN(c2ncnc3c2cnn3-c2ccc(C)c(C)c2)CC1 | 0.887% (inactive)
83 | CCN(CC)CCC(c1ccc2c(c1)OCO2)c1c(OC)cc(OC)c2c(-c3ccccc3)cc(=O)oc12 (stereo not drawn) | -1.38% (inactive)
84 | O=C(/C=C/c1ccccc1)N1CCN(Cc2cc(=O)n3nc(-c4ccccc4F)sc3n2)CC1 | 0.305% (inactive)
85 | Cc1ccc(S(=O)(=O)c2nc(-c3ccco3)oc2SCC(=O)Nc2ccc(F)cc2)cc1 | -0.0829% (inactive)
86 | CC(C)S(=O)(=O)c1oc(-c2ccc(F)cc2)nc1S(=O)(=O)c1ccc(F)cc1 | 6.9% (inactive)
87 | O=C(CN1CCN(C/C=C/c2ccccc2)CC1)Nc1ccc(F)cc1F | 0.754% (inactive)
88 | COc1cccc(OC)c1OCCN1CCN(C(=O)c2ccco2)CC1 | 87.8% (active)
